Among the data in PubChem BioAssay (NCI) are growth values, retold here.

Structures are written as SMILES. About 83,000 compounds went through this panel and 20% of them were active in at least one assay; those are over-represented in the sample as a whole.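 Single-dose data. Exposure time 48 hours. Values below 10 considered active.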 A number with no mark means an inactive call. Calls of active or inactive are those of the source.

The test relates to HS 578T breast. Briefly: NCI-60 one-dose screen, 48 h (100 = growth as untreated, 0 = no growth, -100 = all killed). Conditions: 10 µM unless noted. The procedure: Growth inhibition of the HS 578T human tumor cell line is measured as a screen for anti-cancer activity. Cells are grown in 96 well plates and exposed to the test compound for 48 hours. Compounds are tested at a single concentration, which is 10^-5 M for most compounds. The reported endpoint is percent growth (GI% or GIPRCNT), where numbers from 0 - 100% represent growth inhibition, and numbers from -100% - 0 represent cell death. For example, a value of 40 represents 60% growth inhibition. A value of 0 means no net growth occurred over the course of the experiment. A value of -40 indicates 40% of cells at the beginning of the experiment died by the end of the experiment. A value of -100 means all cells are dead at the end of the experiment.
NCI-60 Human Tumor Cell Lines Screen was performed using the standard one-dose NCI protocol, which is described in more detail at https://dtp.cancer.gov/discovery_development/nci-60/default.htm.
Compounds with GIPRCNT values below 10 were considered active. Activity score was based on GIPRCNT using the following formula: […]
Score is 0 for GIPRCNT values of 100 or above, 50 for GIPRCNT values of 0, and 100 for GIPRCNT values of -100.
Take `c1ccc(-c2c(-c3ccccc3)[n+](Cc3ccc4ccccc4c3)c(-c3ccc(-c4nc5ccccc5s4)cc3)n2Cc2ccc3ccccc3c2)cc1`: the growth was -45.3% (active).

As for `CC(=O)O[C@H]1[C@@H]2OC(=O)C(CSc3ccccc3)[C@@H]2C[C@H]2O[C@]2(C)CC/C=C(\C)CCC[C@@H]1C` (stereo not given in full), the growth was 69.6%.

Consider `C=CC(=O)Nc1cccc(Nc2nc(SC)nc(-c3cccc([N+](=O)[O-])c3)c2C#N)c1`, for which the growth is 53.7%.

`Cn1nc(N)c2cc([C@@H]3Nc4ccc5[nH]ncc5c4[C@H]4C5CCC(C5)[C@@H]34)ccc21` (stereo not given in full): the growth was 20.6%.

Regarding `Cc1ccc(NC(=O)C2CCC(CN3CCN(C)CC3)CC2)cc1Nc1nccc(-c2cccnc2)n1` (stereo not given), the growth was 85.1%.

In the case of `COc1nc2c(c(=O)n1C)CN(Cc1ccccc1)C=N2`, the growth is 113%.

Take `COc1ccc(/C=C/C(=O)c2cc(O)ccc2O)cc1`: the growth is 106%.

For the molecule `CSc1ccc(SC2c3ccc(C)cc3Oc3nc(N)c(C#N)c(N)c32)cc1` (stereo not given), the growth is -8.07% (active).

On to `COc1cc(C)c(C2C(C#N)=C(N)Oc3n[nH]c(-c4cccs4)c32)cc1C(C)C` (stereo not given), for which the growth was 103%.

Regarding `COc1ccc(CN2c3ccccc3Sc3ccccc32)c(C(F)(F)F)c1`, the growth is 22.8%.

`CCOc1ccc(C(C)=O)cc1NC(=O)c1cccc(-c2nnn(CC)n2)c1`: the growth is 25.4%.

Regarding `COc1cc(C=Nc2oc(-c3ccccc3)c(-c3ccccc3)c2C#N)cc(CN2CCCCC2)c1O`, the growth is 95.9%.

With `CC(C)CSc1nc(N)nc2c1ncn2C1OC(CO)C(O)C1O` (stereo not given), the growth is 103%.

On to `COc1cc(-c2nn(-c3ccc(Br)cc3)cc2C(=O)O)ccc1O`, for which the growth was 101%.

`NC(=O)c1cc(Cl)ccc1NC(=O)/C=C/c1ccccc1`: the growth was 7.85% (active).

Turning to `COc1ccc(/C=C\c2cc(OC)c(OC)c(OC)c2)cc1OCC(=O)Nc1ccc2nc(C)sc2c1`, the growth is 36.4%.

Regarding `O=C(C(=O)c1ccc2c(c1)OCO2)c1ccc2c(c1)OCO2`, the growth is 96.3%.

Take `CC1=C(O)C(=O)C(C(C#N)(C#N)C(C#N)C#N)C1` (stereo not given): the growth was 98.9%.

As for `CC1(C)CC[C@]2(C(=O)Nc3ccccn3)CC[C@]3(C)C(=CC[C@@H]4[C@@]5(C)C/C(=C/c6cccnc6)C(=O)C(C)(C)[C@@H]5CC[C@]43C)[C@H]2C1`, the growth is 63.4%.

Consider `Fc1ccc2[nH]cc(SSc3c[nH]c4ccc(F)cc34)c2c1`, for which the growth was -29.2% (active).

With `COc1cc2nnc3c4cccnc4[nH]c3c2cc1OC`, the growth is 58.5%.

Take `COc1cc(Nc2cc(C)nc(N3CCN(c4ccnc5cc(Cl)ccc45)CC3)n2)cc(OC)c1`: the growth is 18.2%.

On to `CNc1ccc(-c2cc(=O)oc3ccc(Cl)cc23)cc1`, for which the growth is 16%.

`COc1ccc(-c2n[nH]nc2-c2csc3ccccc23)cc1OC`: the growth is 6.17% (active).

On to `COc1cccc(/C=N/NC(=O)c2ccccc2Nc2ccnc(C(F)(F)F)c2)c1O`, for which the growth is 44.9%.

Regarding `O=c1nc2oc3ccc4ccccc4c3cc-2s1`, the growth was 3.65% (active).

For the molecule `C#CCOc1ccc2ncnc(N3CCC(NC(=O)CCl)CC3)c2c1`, the growth was 46.7% [8.25 µM].

In the case of `CCn1c(O)c(/C=N/NC(=O)C(C)c2ccc(CC(C)C)cc2)sc1=S` (stereo not given), the growth is 17.8%.

As to `N#Cc1c(-c2ccc(Cl)cc2)nc(N/N=C/c2cccc(Br)c2)nc1N1CCOCC1`, the growth was 82.1%.

As to `CC(O)CN1CC(O)=C(c2nc3ccccc3s2)C1=N` (stereo not given), the growth is 104%.

Turning to `COc1ccc(O)c(N=Nc2nccs2)c1`, the growth was 103%.

On to `Cc1nc2ccccc2n1C(=O)C[C@@H]1NC(=S)NC1=O`, for which the growth was 104%.

With `CN1CCN(c2nc(NCCCNc3ccnc4cc(Cl)ccc34)c3ccccc3n2)CC1`, the growth is 79.5%.

Take `C#CCOc1ccc2ncnc(Nc3cccc(CNC(=O)CCl)c3)c2c1`: the growth was 37.8% [8.25 µM].

Regarding `OCC(O)c1nc2ccc3[nH]ncc3c2c2c1CCCC2` (stereo not given), the growth is -10.5% (active).

Take `COc1ccc(S(=O)(=O)N2CCCCCC2)cc1NC(=O)c1[nH]c(C)c2c1CCCCC2=O`: the growth was 17.5%.

As for `CCCCn1c(-c2ccc(C(=O)O/N=C(\N)c3ccc4c(c3)OCO4)cc2)nc(-c2ccccc2)c1-c1ccccc1`, the growth was 41.1%.

With `Cc1cc(N2CCOCC2)nc(N[C@@H]2CCC[C@H](Nc3ccnc4cc(Cl)ccc34)C2)n1`, the growth is -11.1% (active).

Regarding `CC1=C/C(=C(\c2ccc(N(C)C)cc2)c2ccc([N+](C)(C)C)cc2)C=CC1=[N+](C)C`, the growth is 55%.

Turning to `COc1ccc(S(=O)(=O)N2CC3(COC3)C2)cc1NC(=O)c1[nH]c(C)c2c1CCCCC2=O`, the growth was 26.7%.
